Assay outcomes: PubChem BioAssay, National Center for Advancing Translational Sciences (NCATS)
Most compounds without a hit are left out; they make up all but 11% or so of the library.
HTT cytoprotect – Huntington cell model cytoprotection by ATP luminescence; Potency, µM (titrated, usually from 56.4 µM), without a hit: cytoprotection (ATP increase), most hits filed as activators; 0.14% of 230,000 active; PC12 HTT-Q103 induced, cytoprotection, ATP luminescence, 40 h; note: potency is the fitted concentration of half-maximal effect; % of control where 0% means no effect; nearly all actives have a fitted effect of over 45% in size
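Huntington model: PC12 line, ecdysone-inducible HTTQ103 exon1–GFP, tebufenozide 100 nM. Test articles in a dose series. Endpoint luminescence from cellular ATP.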
CBFb RUNX1 block – inhibitors of human CBF-beta and RUNX1 interaction; Potency, µM (series often up to 59.8 µM), inactives show at the highest dose activity, negative = inhibition, usual class: inhibitors; AlphaScreen CBFb-His/RUNX1-biotin binding, biochemical; Q01196+Q13951; 230,000 tested, under 10 active; AID 1477; note: % of control where 0% means no effect
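Inhibition was taken as any reduction in AlphaScreen signal from the CBF-beta–RUNX1 pair (His and biotin tags, 30 nM each), measured after compound (15 min) and bead (90 min) incubations at room temperature.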
HPGD inh – HPGD (human) dehydrogenase inhibition | Potency, µM, for the others: top-dose activity change, negative = inhibition, usual class: inhibitors | purified HPGD, NADH fluorescence kinetic, PGE2 substrate | P15428 | 4.3% of 150,000 active; active = well fitted inhibition curve with a large enough effect, not every such curve was filed as active; inconclusive = small, poorly fitted or top-dose-only effect, or another doubt; inactive = no such curve, though single readings can be large or run the other way; note: potency is the fitted concentration of half-maximal effect; % is set by controls: 0 for no effect and ±100 for the full control effect
Target sequence (P15428 whole entry, looked up): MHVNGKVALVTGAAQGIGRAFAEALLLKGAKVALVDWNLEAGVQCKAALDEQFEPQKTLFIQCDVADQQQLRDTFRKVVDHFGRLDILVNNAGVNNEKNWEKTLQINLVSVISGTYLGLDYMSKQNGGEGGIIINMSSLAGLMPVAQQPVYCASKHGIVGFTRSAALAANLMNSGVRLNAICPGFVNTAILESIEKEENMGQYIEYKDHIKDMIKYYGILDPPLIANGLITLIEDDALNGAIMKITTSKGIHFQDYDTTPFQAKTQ
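NADH formation kinetics: reaction with 30 uM PGE2 and 1 mM NAD+ (final), 20 nM enzyme, Tris-HCl pH 8 with Tween 20, after 15 min compound preincubation at room temperature. Fluorescence change, last versus first of five reads.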
ALDH1A1 block – ALDH1A1 (human) enzyme inhibition; AID 1030; Potency, µM (doses to about 75.3 µM), for the others: top-dose activity, negative = inhibition, actives largely listed as inhibitors; 7.3% of 220,000 active; Purified ALDH1A1, NADH fluorescence, propionaldehyde substrate; active = well fitted inhibition curve with a large enough effect, not every such curve was filed as active; inconclusive = small, poorly fitted or top-dose-only effect, or another doubt; inactive = no such curve, though single readings can be large or run the other way;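 note: potency is the fitted concentration of half-maximal effect; plate controls were no enzyme wells and a reference inhibitor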
Target sequence (P00352 whole entry, looked up): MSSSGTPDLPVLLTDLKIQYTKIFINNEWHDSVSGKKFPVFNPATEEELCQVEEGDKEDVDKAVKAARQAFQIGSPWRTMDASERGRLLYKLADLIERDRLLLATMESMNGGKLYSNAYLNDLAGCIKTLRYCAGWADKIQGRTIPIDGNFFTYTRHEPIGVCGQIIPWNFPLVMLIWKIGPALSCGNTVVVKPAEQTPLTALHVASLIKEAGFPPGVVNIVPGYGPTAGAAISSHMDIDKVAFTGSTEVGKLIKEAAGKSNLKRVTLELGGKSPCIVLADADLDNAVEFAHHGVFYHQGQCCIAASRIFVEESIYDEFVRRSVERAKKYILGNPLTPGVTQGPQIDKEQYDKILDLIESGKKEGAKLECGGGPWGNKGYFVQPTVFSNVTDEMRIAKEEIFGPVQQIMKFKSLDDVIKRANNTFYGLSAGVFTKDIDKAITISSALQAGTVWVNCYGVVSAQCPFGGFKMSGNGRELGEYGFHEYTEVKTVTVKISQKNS
HTT aggregate – mutant huntingtin aggregation inhibition. PC12 HttQ103-GFP aggregates, Acumen cytometry, 40 h. Potency, µM (top dose mostly 46.1 µM), without a hit: top-dose activity change, negative = inhibition, most hits filed as inhibitors. 1.1% of 220,000 active. AID 1688; note: potency is the fitted concentration of half-maximal effect; % is set by controls: 0 for no effect and ±100 for the full control effect; nearly all actives have a fitted effect of over 60% in size
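Read-out: GFP aggregate count by laser scanning cytometer (488 nm excitation, 500-530 nm emission, 1–25 µm objects >6 SD above background). Cells: PC12, inducible HTTex1-Q103-GFP, 100 nM tebufenozide; compounds titrated.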
PNC assembly inh – perinucleolar compartment assembly inhibition; 3.1% of 140,000 active; AID 2417; activity change (PNC), negative = inhibition, % at 10 µM; PC3M PTB-GFP, PNC prevalence imaging, 16 h; hits give low values;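 active = readout at or below -70, meaning at least 70% loss of cells showing the perinucleolar compartment, a nuclear body marking cancer cells; inconclusive = readout between -30 and a set limit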;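 note: plate controls were DMSO wells for no effect and camptothecin positive control wells for full effect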
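PC3M cells stably expressing PTB-GFP, 750–1000 cells/well, treated 16 h at 37 °C with compound (23 nl of library stock), in duplicate. After paraformaldehyde fixation and Hoechst stain, imaged at 20x; PNC prevalence scored by image analysis.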
* hit, by the source's call; ? = inconclusive; nt = no result given; ! = a repeat was not active; [ ] = dose if it differs, or a comment. Unless noted, calls come from the whole dose curve; as a rule, active = well fitted curve in the direction sought with a large enough effect; inconclusive = small, poorly fitted or top-dose-only effect, or another doubt; inactive = no such curve, though single readings can be large; an effect the other way counts as inactive or inconclusive.

SMILES	HTT cytoprotect	CBFb RUNX1 block	HPGD inh	ALDH1A1 block	HTT aggregate	PNC assembly inh
C[C@@H]1O[C@H]1P(=O)(O)O	-7%[1.9 µM]	nt	nt	nt	nt	nt
Nc1cccc2ccccc12	-12%	-9%[21.7 µM]	?	?	nt	nt
CCOc1cc(C=C2C(=O)NC(=O)NC2=O)ccc1OS(=O)(=O)c1ccccc1	-6%	2%	13µM*	?	-18%	72
CC1CC2OC2/C=C\C=C/C(=O)Cc2c(Cl)c(O)cc(O)c2C(=O)O1 (configuration not stated)	-52%	-2%	18µM*	22µM*	nt	nt
COc1cc(=O)[nH]c(SCc2c(F)c(F)c(F)c(F)c2F)n1	-8%	5%	16µM*	-2%	0%	49
C1CNC2NCCNC2N1 (configuration not stated)	3%	2%	-6%	8%	-6%	-100*
COc1ccc(N/N=C/c2c(O)n(-c3cccc(C)c3)c(=O)[nH]c2=O)cc1	26%[10 µM]	-6%	nt	3.2µM*	2%[9.22 µM]	nt
O=C(c1cc(-c2ccccc2)on1)N1CCC2(CC1)OCCO2	nt	14%	nt	2%	3%	nt
CCc1nc2ccccc2c(=O)n1-c1ccccc1[N+](=O)[O-]	7%[1.9 µM]	-7%	-9%	?	-28%	31
COC(=O)c1c(C)ccc2c(O)c3c(cc12)C(=O)c1c2c(cc(O)c1C3=O)[C@@]1(C)O[C@@](C)(O2)[C@@H](O)[C@H](N(C)C)[C@H]1O	-8%[10 µM]	nt	?	?	nt	nt
COC(=O)C(O)(c1ccc(NC(=S)NC(=O)c2ccccc2)cc1)C(F)(F)F (configuration not stated)	8%	3%	-6%	25µM*	12%	-11
COc1ccc(N2C(=O)C(Cl)=C(N3CCN(Cc4ccccc4)CC3)C2=O)cc1	-8%[0.074 µM]	-26%	-10%	?	2%	-20
CC(C)(C)N1C(=O)NC(=O)/C(=C\c2ccc3c(c2)CCN3CCCCl)C1=O	-12%[10 µM]	?	nt	nt	9%[9.22 µM]	nt
Cc1cccc(N2C(=O)NC(=O)/C(=C/c3ccc([N+](=O)[O-])o3)C2=O)c1	-1%[10 µM]	?	13µM*	-4%	?	-21
COc1ccc(C=O)cc1OC	-12%	17%[21.7 µM]	-14%	11µM*	nt	nt
O=c1c2ccccc2nc(-c2ccccc2)n1-c1ccccc1	6%[10 µM]	0%	nt	nt	11%[9.22 µM]	nt
CN(C)C(=O)Oc1ccc(Cl)c2ccccc12	2%	6%	-15%	-3%	-1%	?
COc1ccc(Cc2nccc3cc(OC)c(OC)cc23)cc1OC	?	?	14µM*!	-2%	2%	16
CCN1C[C@]2(COC(=O)c3ccccc3N3C(=O)CC(C)C3=O)CC[C@H](OC)[C@@]34C5C[C@@H]6[C@@H](OC)C[C@@](O)(C5[C@H]6OC)[C@](O)([C@@H](OC)C23)[C@@H]14 (some centres not stated)	-8%	16%	nt	-13%	nt	nt
Cc1cc(OC(=O)c2ccco2)c2c3c(c(=O)oc2c1)CCCC3	-82%	1%	-11%	14µM*	13µM*	30
N=C(N)SCc1ccc(Cl)c2ccccc12 (tested in a mixture with another compound)	24%[10 µM]	nt	4.5µM*!	-1%[13.5 µM]	nt	nt
Cc1ccc(-n2c(O)c(/C=N/Nc3ccccc3)c(=O)[nH]c2=O)cc1C	17%[10 µM]	-13%	nt	1%	21%[9.22 µM]	nt
Fc1ccc(Cn2nnnc2CN2CCC(n3nnc4cc(C(F)(F)F)ccc43)CC2)cc1	-18%[10 µM]	16%	nt	nt	30%[9.22 µM]	nt
CCSCC[C@H](N)C(=O)O	-2%[10 µM]	nt	-14%	2%[13.5 µM]	nt	nt
CC1(C)CC(=O)C(C=NCCN2CCN(C(=O)Cc3ccc(F)cc3)CC2)=C(O)C1	-16%	8%	-15%	18µM*	3%	23
SMILES	HTT cytoprotect	CBFb RUNX1 block	HPGD inh	ALDH1A1 block	HTT aggregate	PNC assembly inh
CCN(CC)C(=O)N[C@@H]1C=C2c3cccc4[nH]cc(c34)C[C@@H]2N(C)C1	26%[1.9 µM]	nt	nt	nt	nt	nt
Clc1ccc(N2C[C@H]3CC[C@@H](C2)N3)nn1	20%[1.9 µM]	nt	nt	nt	nt	nt
COc1ccccc1CCNC1CCC(C(C)(C)C)CC1 (configuration not stated)	-24%	-1%	nt	?	14%	-112*
c1ccc(-c2cc3c(nc2-c2ccccc2)CCNC3)cc1	8%[10 µM]	-2%[13.1 µM]	nt	1%[13.5 µM]	nt	nt
C=CCN1C(=O)NC(=O)/C(=C/c2ccc(OC)c(CSc3ccccn3)c2)C1=O	3%	3%	28µM*	13µM*	24%	83
Oc1c(Cl)cccc1Cl	-4%	-4%[21.7 µM]	-14%	15%	nt	nt
CC(=O)C1CCC2C3CCC4=CC(=O)CC[C@@]4(C)C3CC[C@]12C (some centres not stated)	-106%	11%	-2%	?	nt	nt
O=Cc1ccccc1	-3%	8%[21.7 µM]	-9%	3.2µM*	nt	nt
CC(=O)O[C@H]1[C@H]2[C@@H](OC(=O)Cc3ccccc3)[C@@H](C)C[C@]2(OC(C)=O)C(=O)/C(C)=C/[C@@H]2[C@H](CC[C@@]13CO3)C2(C)C	nt	13%	-4%	-2%	nt	nt
CCCCCCCSc1cc(OC)c(CCN(C)C)cc1OC	-117%	nt	-21%	2%	10µM*	-28
O=C(c1c[nH]c(C(=O)C(Cl)(Cl)Cl)c1)c1ccccc1Cl	-7%	1%	14µM*	?	14%	-25
O/N=C/c1c[nH]c2ccccc12	3%	6%	7.1µM*	8%	?	?
BrCC(Br)(Br)Br	-27%	-23%[21.7 µM]	-13%	2µM*	nt	nt
ClCC(Cl)CCl	13%	6%[21.7 µM]	-5%	14%	nt	nt
CCCOc1ccc(N2C(=O)CC(N3CC=C(c4ccccc4)CC3)C2=O)cc1 (configuration not stated)	-20%	-3%	nt	10µM*	-1%	nt
C[C@@H](Cc1cccc(C(F)(F)F)c1)NCCCc1ccccc1	?	3%[21.7 µM]	-7%	1%	nt	nt
O=C1C(=O)c2ccccc2-c2ccccc21	-96%	-19%	-11%	2%	?	?
